Experiment in all cases: NCI-60 one-dose screen, 48 h (100 = growth as untreated, 0 = no growth, -100 = all killed)
Conditions in all cases: 10 µM unless noted

The subject of assay [1] is SR leukemia.
Assay [2] deals with RPMI-8226 leukemia.
Assay [3] deals with OVCAR-8 ovarian.
In assay [4] the test system is OVCAR-5 ovarian.
For assay [5], the system named is OVCAR-4 ovarian.
Assay [6] has as its system SK-OV-3 ovarian.
The subject of assay [7] is OVCAR-3 ovarian.
The subject of assay [8] is NCI/ADR-RES ovarian.
The subject of assay [9] is T-47D breast.
Assay [10] has as its system BT-549 breast.
The test system of assay [11] is MDA-MB-435 melanoma.
Assay [12] has as its system MCF7 breast.
In assay [13] the test system is HCT-116 colon.
For assay [14], the system named is HCC-2998 colon.
The subject of assay [15] is KM12 colon.
In assay [16] the test system is HS 578T breast.
Assay [17] has as its system SW-620 colon.
Assay [18] relates to IGROV1 ovarian.

Compounds without any hit were thinned out: in the full panel of roughly 83,000, 20% have a hit.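 Note: values are percent growth. 100 is the growth of untreated cells, values between 100 and 0 indicate rising inhibition; between -100 and 0 indicates cell death.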 A number with no mark means an inactive call. Calls of active or inactive are those of the source. How the source made its calls: active means growth percent below 10; inactive means the rest.

On to `COc1ccc(/C(=C(\c2ccccc2)[N+](=O)[O-])c2ccc(OCCN3CCCC3)cc2)cc1`, for which the growth in assay [1] is 21.8%; in [2], 37%; in assay [3], 92.6%; in [4], 75.3%; in [5] it was 81.8%; in assay [6], 99%. In addition, the growth in assay [7] was 100%; in assay [8], 84.3%; in assay [9], 51.5%; in assay [10], 74.2%; in [11] it was 48.2%; in assay [12], 37.4%. Besides, the results for the growth in [13], in assay [14] and in assay [15] were 44.5%, 80.8% and 54.1%, respectively.
Consider `COC(=O)c1cc(O)c2cc3c(cc2c1-c1cc(OC)c(OC)c(OC)c1)OCO3`, for which the growth in assay [1] was 24.3%; in assay [2], 4.51% (active); in assay [3], 45.8%; in assay [4] it was 45%; in [5], 71.3%; in assay [6], 22.2%. Besides, the growth in assay [7] is 8.41% (active); in [16], -2% (active); in assay [8] it was 3.4% (active); in assay [9], 25.9%; in [11], 2.84% (active); in assay [17], 17.8%. Moreover, the growth in assay [12] is 21.9%; in assay [13], 20.8%; in [14] it was 52.3%; in assay [15] it was 25.7%.
Take `Nc1nc2c(c3cnccc13)C(c1cccc(Br)c1)Cc1cnccc1-2` (stereo not given): the growth in assay [1] is 17.8%; in assay [2] it was -2.76% (active); in [3] it was 28.8%; in assay [4], 43.9%; in assay [5], 37.5%; in [6] it was 30.8%. Besides, the growth in assay [7] was 1.08% (active); in assay [16], 42.3%; in [8] it was -4.12% (active); in [9], 43.9%; in assay [10], -15.6% (active); in assay [11], -37.2% (active). In addition, the growth in assay [17] is 25.9%; in [12], 11.5%; in assay [13], 3.93% (active); in assay [14], 34.8%; in [15], 13.2%.
With `NCCCOc1cc2ccccc2cc1C(=O)Nc1ccc(Cl)cc1OC(=O)c1cc2ccccc2cc1OCCCN`, the growth in assay [1] is -47.5% (active); in [2], -46.6% (active); in assay [3] it was -77% (active); in assay [4] it was -92.7% (active); in assay [5], -74.4% (active); in assay [6], -90.8% (active). Moreover, the growth was -99.1% (active) in assay [7]; -46.8% (active) in [16]; -61.5% (active) in [8]; -55.9% (active) in assay [9]; -76.9% (active) in [11]; -78.9% (active) in assay [12]. Besides, the growth in [13] was -92.6% (active); in assay [15] it was -96.5% (active).
`Clc1ccc(N/N=C(/c2ccccc2)c2ccccn2)nc1`: the growth in assay [1] was 26.1%; in assay [2] it was 29.3%; in assay [3], 33.5%; in assay [4], 49.3%; in assay [5] it was 24.5%; in [6], 26.5%. The growth in assay [7] was 40.7%; in assay [16] it was 80.6%; in assay [8], 5.2% (active); in [10], 55%; in assay [11], 57.3%; in assay [17] it was 44.8%. Also, the growth was -1.28% (active) in assay [12], 5.31% (active) in [13], 45.1% in [14] and 43.2% in assay [15].
`NNC(=O)CNc1ccc2ccccc2c1`: the growth is 55% in [1]; 113% in assay [2]; 108% in [3]; 195% in [4]; 108% in assay [5]; 106% in assay [6]. Moreover, the growth in assay [7] was 114%; in [16], 93.3%; in [8] it was 113%; in [9] it was 108%; in [10], 93.4%; in assay [11], 111%. Besides, the growth is 99.8% in [17]; 102% in assay [12]; 107% in [13]; 140% in [14]; 97.2% in [15].
Regarding `Oc1ccccc1/C=N/N=C/c1c(O)ccc2ccccc12`, the growth in assay [1] is 55.4%; in assay [2], 96.6%; in assay [3], 80.6%; in assay [4], 102%; in assay [5], 85.4%; in [6] it was 90.8%. Moreover, the growth is 80.5% in assay [7]; 101% in assay [16]; 92.5% in [8]; 63.4% in [9]; 77.8% in [10]; 108% in assay [11]. Besides, the growth in [12] is 52.7%; in assay [13] it was 83%; in [14] it was 91.2%; in [15], 76.4%.
Take `CCOC(=O)C1=NN(c2ccccc2)C2=NC(=O)/C(=C\c3cn(-c4ccccc4)nc3-c3cc4ccccc4o3)C(=O)N12`: the growth in assay [1] is 98%; in assay [2] it was 83%; in [3] it was 100%; in assay [4], 106%; in assay [5], 103%; in assay [6] it was 97.6%. The growth was 103% in assay [7]; 97.9% in assay [16]; 106% in assay [8]; 86.6% in [9]; 97.4% in assay [10]; 108% in [11]. Also, the growth in assay [17] was 91.9%; in assay [12], 75.6%; in assay [13], 89.1%; in [14], 101%; in assay [15], 97.5%.
As to `COc1ccc(-n2nnnc2-c2cn[nH]c2C(F)(F)F)cc1`, the growth in assay [1] is 73.4%; in [2], 92.1%; in assay [3], 95.5%; in [4] it was 108%; in [5], 79.1%; in assay [6] it was 103%. The growth in [7] was 104%; in assay [16] it was 101%; in assay [8], 129%; in assay [9] it was 77.8%; in [10], 85.5%; in [11] it was 98.1%. Moreover, the growth is 111% in assay [12], 97% in assay [13], 78.9% in [14] and 101% in assay [15].
As for `COC(=O)Nc1nc2ccc(C(=O)c3ccccc3N(C)C3COC3)cc2[nH]1`, the growth in assay [1] was 35.6%; in assay [2], -8.33% (active); in [3] it was 34.7%; in [4] it was 57%; in assay [5], 75.8%; in assay [18], 58.6%. The growth in [7] is 14.6%; in assay [16] it was 22.5%; in assay [8], 53.3%; in [10] it was 60.4%; in assay [11] it was -42.1% (active); in [17] it was 14.9%. Moreover, the growth in assay [12] was 19%; in assay [13], 30.4%; in assay [14] it was 67.2%; in assay [15], 17%.

For the origin of these results see PubChem BioAssay (NCI).
